Test [1] can be described thus: CCTE_Mundy_HCI_Cortical_NOG_NeuriteCount: CCTE's Neurite Outgrowth Assay in rat cortical cells for Neurite Count, Mundy Lab (AID 2284212).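 Further: cells fixed about two days after chemical exposure began.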 The gist of the method:
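Rat cortical primary cells; compound added 2 h post-plating, 1/10 dilution of working solution. Anti-betaIII-tubulin/AF488 ICC; ArrayScan neurite count vs DMSO.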

Test [2] in a line: CCTE_Mundy_HCI_Cortical_NOG_NeuriteLength: CCTE's Neurite Outgrowth Assay in rat cortical cells for Neurite Length, Mundy Lab (AID 2284213).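 Further: neurites imaged about 48 to 50 h after chemical exposure began.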 The gist of the method: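 First, rat primary cortical cells were plated and, 2 h later, given test chemical as a 1/10 dilution. Finally, βIII-tubulin immunostaining enabled automated imaging of neurite length.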
Test [3] is described as follows: CCTE_Mundy_HCI_Cortical_Synap_Neur_Matur_NeuriteLength: CCTE's Synaptogenesis and Neurite Maturation Assay in rat cortical cells for Neurite Length, Mundy Lab (AID 2284214). The gist of the method: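 Cultures of rat primary cortical cells received chemical at DIV 7 and were fixed at DIV 12, after glial arrest with AraC at DIV 5. Neurite length was measured by automated imaging of MAP2 immunofluorescence.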

Test [4] is described as follows: CCTE_Mundy_HCI_Cortical_Synap_Neur_Matur_NeuriteSpotCountPerNeuron: CCTE's Synaptogenesis and Neurite Maturation Assay in rat cortical cells for Neurite Spot Count per Neuron Count, Mundy Lab (AID 2284215). The gist of the method: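 High-content imaging counts synaptophysin puncta along MAP2-labelled neurites per neuron after chemical exposure of rat cortical cells from DIV 7 to termination at DIV 12 (AraC added DIV 5). Loss of signal relative to DMSO.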

Test [5] is described as follows: TAMU_PeakParms_SingleDonor1434_Chronotropy: Texas A&M University (TAMU) 1.5-hr Human Induced Pluripotent Stem Cell (iPSC)-derived Cardiomyocytes Calcium (Ca+2) Flux Assay for Cardiotoxicity: Chronotropy (changes in peak frequency) (AID 2284217). Conditions: actives raise or lower the signal. In short, it runs like this: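 iPSC-derived cardiomyocytes (single donor 1434) dosed at 0.2, 1, 10 and 100 uM in 0.5% DMSO for 1.5 h at 37C; Ca2+ dye fluorescence gave average beat frequency. Zero-beat points removed; bidirectional fit versus DMSO, POD as EC05.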

The nature of test [6]: CCTE_Mundy_HCI_Cortical_Synap_Neur_Matur_SynapseCount: CCTE's Synaptogenesis and Neurite Maturation Assay in rat cortical cells for Synapse Count, Mundy Lab (AID 2284218). The method, then:
(§1) CCTE_Mundy_HCI_Cortical_Synap&Neurite_Matur is a multiplexed, cell-based-readout assay that uses rat primary cortical cells with measurements taken at 288.33 hours after chemical dosing in a microplate: 96-well plate.CCTE_Mundy_HCI_Cortical_Synap_Neur_Matur_SynapseCount is one of eight components of the CCTE_Mundy_HCI_Cortical_Synap&Neurite_Matur assay. It measures synaptogenesis and neurite maturation related to number of synapses per neuron using High Content Imaging of fluorescently labelled markers.[…] Using a type of morphology reporter, loss -of-signal activity can be used to understand developmental effects.
(§2) Cells are plated onto 96 well plates and allowed 2 hr for attachment to the substrate. At days in vitro (DIV) 5, Cytosine Arabinoside (AraC) is added to arrest glial cell growth. Chemicals are dosed and a media change is performed at DIV 7 of differentiation and is continued through DIV 12 when the experiment is terminated. Cells are fixed with […] and Hoechst Dye. Cells are stained using Millipore Mouse anti-MAP2MAB3418 (1:800) and Millipore Rabbit anti-Synaptophysinsc-1750 (1:250) primary antibodies and Alexa Fluor-488 goat anti-mouse and AlexaFluor-546 goat anti-rabbit secondary antibodies to label neuronal cell nuclei, synapses and neurites. A Cellomics ArrayScan VTi HCS Reader is used for automated image acquisition and analysis of neurite outgrowth.

Test [7] is described as follows: CCTE_Mundy_HCI_hN2_NOG_NeuriteCount: CCTE's Neurite Outgrowth Assay in human hN2 cells for Neurite Count, Mundy Lab (AID 2284219; active means hit-call score of the fitted dose curve at least 0.9, where 1 is the maximum). The gist of the method: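 In this morphology assay, hNP1-derived neurons received test chemical 2 h post-plating and were fixed two days later in warm paraformaldehyde/sucrose containing Hoechst 33342. Neurites, labelled by rabbit anti-βIII-tubulin (1:800) and Alexa Fluor-488 (1:500), were counted automatically.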

A short description of test [8]: CCTE_Mundy_HCI_hN2_NOG_NeuriteLength: CCTE's Neurite Outgrowth Assay in human hN2 cells for Neurite Length, Mundy Lab (AID 2284220; active means hit-call score of the fitted dose curve at least 0.9, where 1 is the maximum). The gist of the method:
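Using βIII-tubulin immunofluorescence and Hoechst nuclear counterstain, this component quantifies neurite length in hNP1-derived neurons.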

Test [9] is described as follows: CCTE_Mundy_HCI_hN2_NOG_NeuronCount: CCTE's Neurite Outgrowth Assay in human hN2 cells for Neuron Count, Mundy Lab (AID 2284221; active means hit-call score of the fitted dose curve at least 0.9, where 1 is the maximum). In short, it runs like this:
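Read-out is the number of betaIII-tubulin-positive neurons imaged by automated high-content analysis, with DMSO as negative control.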

The nature of test [10]: CCTE_Mundy_HCI_Cortical_Synap_Neur_Matur_NeuriteCount: CCTE's Synaptogenesis and Neurite Maturation Assay in rat cortical cells for Neurite Count, Mundy Lab (AID 2284222).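 On outcome: exposure from day 7 to day 12 in vitro with readout at day 12.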 Here is the method: as §1, with “plate.CCTE_Mundy_HCI_Cortical_Synap_Neur_Matur_NeuriteCount” for “plate.CCTE_Mundy_HCI_Cortical_Synap_Neur_Matur_SynapseCount”, “neurites” for “synapses per neuron”
as §2

Several values for one entry are separate records, joined by “and”; a condition that tells them apart may be missing. Equal entries are not always repeated. Results filed as inconclusive are left out. Activity calls are given as the source filed them. How the source made its calls, unless noted: active means hit-call score of the fitted dose curve at least 0.9, where 1 is the maximum; inactive means score below 0.9.

As a reminder, the AC50 is the midpoint of the concentration-response curve, whichever way the signal moves.

For `CCOP(=S)(OCC)Oc1nc(Cl)c(Cl)cc1Cl`, the half-maximal activity concentration (AC50) in test [1] was 32.4 µM (active); in [2], 32 µM (active) and 33.4 µM (active); in test [3] it was 31.2 µM (active) and 29 µM (active); in [4] it was 50 µM (active) and 24.7 µM (active); in test [6] it was 50 µM (active) and 27.4 µM (active); in test [7], 29.1 µM (active). Besides, the values for the AC50 in test [8], in test [9] and in test [10] were 28.4 µM (active), 17.1 µM (active) and 30 µM (active), respectively. Besides, in test [5], the result was inactive.

For the compound `C=C(C)C(=O)[O][Sn]([CH2]CCC)([CH2]CCC)[CH2]CCC`, the concentration at half-maximal activity (AC50) was 0.123 µM (active) in [1]; 89.3 nM (active) in [2]; 161 nM (active) in test [3]; 59.7 nM (active) in test [4]; 67.2 nM (active) in [6]; 0.223 µM (active) in [10].

As for `COP(=O)(OC)O/C(=C\Cl)c1cc(Cl)c(Cl)cc1Cl`, the concentration at half-maximal activity (AC50) in test [1] is 34 µM (active) and 32.9 µM (active); in [2] it was 32.5 µM (active) and 31.3 µM (active); in test [7] it was 6.28 µM (active); in [8], 5.52 µM (active); in test [9], 7.22 µM (active). Also, the compound was classed as inactive in test [3], in test [4], in test [6] and in [10].

Consider `CC(C)(C)c1cc(O)ccc1O`, for which the outcome in [5] was inactive.

As for `Oc1cccc2cccnc12`, the outcome in test [5] was inactive.

Consider `ClC(Cl)=C(Cl)C(Cl)=C(Cl)Cl`, for which the outcome in test [5] was inactive.

Consider `O=C1C2(Cl)C3(Cl)C4(Cl)C(Cl)(Cl)C5(Cl)C3(Cl)C1(Cl)C5(Cl)C24Cl` (centres undefined), for which the AC50 in [1] was 22.7 µM (active); in [2] it was 16700 nM (active); in [3], 21500 nM (active); in test [4] it was 20700 nM (active); in test [6] it was 19300 nM (active); in test [10] it was 24.1 µM (active).

For the origin of these results see PubChem BioAssay (EPA / NIEHS).
